Only some compounds are listed: those with a hit (about 6.9% of all), similar ones and a draw of the others.
MPTP inh = permeability transition pore inhibition; isolated mouse mitochondria, Ca2+ swelling absorbance, 30 min; inhibition, % at 10 µM; actives 1.4% (n = 360,000); AID 602449;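 active means inhibition of 50% or more, scaled per plate between neutral and stimulator controls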
Mdm2-MdmX inh = human Mdm2/MdmX binding inhibition. inhibition, % at 8 µM. AID 485346. actives 3% (n = 330,000). SaOS-2 split-luciferase Mdm2/MdmX complementation, luminescence;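 active means inhibition of at least 50% at 8 µM in the primary screen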
SKKanGAS inh = inhibitors of SKKanGAS S. pyogenes growth in kanamycin (SK-promoter or general growth effect). BacTiter-Glo, 6 h. inhibition, % at 7.5 µM. actives 1.3% (n = 300,000);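 active means mean replicate score, as percent of positive control median, at least 50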;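 further: strain carries kanamycin resistance gene driven by streptokinase promoter and grows in 40 µg/ml kanamycin; loss of luminescence reflects streptokinase promoter inhibition or plain growth inhibition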
NR3A LBD binder = modulates the human NR3A ligand-binding domain. NR3A LBD differential scanning fluorimetry, Tm shift; 0% = protein alone, 100% = glycine-bound protein. Tm shift relative to glycine control, % at 25 µM. AID 1259313. actives 2.5% (n = 340,000);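 active means melting temperature shift of at least 10% of the positive control shift, at one fixed dose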
CSC inhib = cancer stem cell inhibition; cancer stem cell-like cells viability, luminescence; inhibition, % at 7.5 µM; actives 1.1% (n = 300,000); AID 2717; in the data active means inhibition above about 75%; tested in HMLE shEcad cells
Beta apoptosis = beta cell apoptosis inhibition; actives 0.8% (n = 300,000); INS-1E cytokine-induced death, ATP luminescence, 48 h; percent of positive-control rescue, neutral wells zero; protection from apoptosis, % (no concentration beside the values);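 active means Every replicate reaches about 75%, or at least half do and their mean reaches it too, limit read from the data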;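 further: higher means more ATP so stronger rescue from cytokine killing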
Each line names hits and unclear results; the compound was inactive in the other large screens.

CC(=O)c1ccc(N/C=C\C(=O)c2ccc(C)cc2)cc1	none
O=C(CN1c2ccccc2Sc2ccccc21)N/N=C/c1ccc(Cl)cc1Cl	NR3A LBD binder 15
CN1CCN(c2c(/C=N/O)c3ccccc3n2C)CC1	none
Cc1ccccc1-n1cnc2cc(NCc3cccs3)ccc21	SKKanGAS inh 50
COc1cc(NC(=O)CC(C)S(=O)(=O)c2ccc3c(c2)NC(=O)CO3)cc(OC)c1OC (stereo not drawn)	none
Cc1ccc(C2=NOC(=O)/C2=C\c2ccc(C)o2)cc1	NR3A LBD binder 13
O=C(/C=C/c1ccccc1Cl)Nc1ccccc1	NR3A LBD binder 20.1
CN(C)CCN(C(=O)c1ccc2c(c1)OCCO2)c1nc2c(Cl)cccc2s1	none
Cc1ccn2c(C(=O)CSc3ccccc3Cl)c(C)nc2c1	NR3A LBD binder 14 (no result: CSC inhib)
COc1cccc(/C=C2\N=C(SC)SC2=O)c1OC	none
CCC(C)NC(=O)c1nc2c(nnn2Cc2ccccc2Cl)c(=O)[nH]1 (stereo not drawn)	none
COc1ccc(COC(=O)c2cccc(S(=O)(=O)N3CCCC3)c2)cc1F	NR3A LBD binder 15 (no result: CSC inhib)
CCN1C(=O)[C@@H]2Cc3c([nH]c4ccccc34)C(c3cc(OC)c(OC)c(OC)c3)N2C1=S (stereo partly drawn)	none
CC1(C)C(=O)CC[C@@]2(C)[C@H]1CC[C@@]1(C)CC3=C(CC[C@@H]12)[C@@]1(C)CCC(=O)C(C)(C)[C@@H]1CC3	none (no result: MPTP inh, SKKanGAS inh, NR3A LBD binder)
CCn1c2ccccc2n2c(=O)c(=O)n(CC(=O)Nc3ccc(C(C)C)cc3)nc12	NR3A LBD binder 13 (no result: CSC inhib, Beta apoptosis)
COc1ccc(/C=C2\Sc3ccc(C(=O)NCC4CCCO4)cc3N(C)C2=O)cc1 (stereo not drawn)	SKKanGAS inh 92
O=C(NNC(=O)c1n[nH]c2ccccc12)c1ccccc1	none (no result: SKKanGAS inh, CSC inhib, Beta apoptosis)
CCc1nn(CCCC(=O)NCc2ccc(OC(C)C)cc2)c(=O)c2cc3occc3n12	NR3A LBD binder 16
COc1ccccc1CC(=O)NNC(=O)c1ccco1	none (no result: CSC inhib)
CCOc1ccc(NC(=O)CSc2nnc(Cc3ccccc3)c(=O)n2N)cc1	SKKanGAS inh 55 (no result: CSC inhib)
CC(C)(C)n1cnc2cc(NCc3cccs3)ccc21	none
CCC(=O)Nc1nnc(SCC(=O)Nc2ccc3c(c2)OCO3)s1	NR3A LBD binder 28
CS(=O)(=O)c1ccc(CNC(=O)C2(C(F)(F)F)C/C(=C\Cc3ccccc3)CCCO2)cc1 (stereo not drawn)	NR3A LBD binder 16
COc1cc(C2C(C#N)=C(N)N(N(C)C)C3=C2C(=O)CCC3)ccc1O (stereo not drawn)	none (no result: Mdm2-MdmX inh)
Clc1ccccc1CN(Cc1ccccc1)c1ncnc2nc[nH]c12	SKKanGAS inh 51
COc1ccc(C2c3ccc(O)cc3Oc3ncn(Cc4ccco4)c(=N)c32)cc1 (stereo not drawn)	none
CN(Cc1c(C(=O)N/N=C/c2ccccc2O)nnn1-c1nonc1N)C1CCCCC1	none (no result: Mdm2-MdmX inh, SKKanGAS inh, NR3A LBD binder, CSC inhib, Beta apoptosis)
O=C1/C(=C/c2ccccc2)Oc2cc(OC(=O)N3CCOCC3)ccc21	NR3A LBD binder 20
COc1ccc2ccccc2c1/C=N\NC(=O)c1ccc(C)s1	none (no result: SKKanGAS inh)
COc1ccc(S(=O)(=O)c2cnc3ccccc3n2)cc1	none
CCCCOc1ccc(OCCCC)c2c1NC1(N2)C(=O)N(C(C)=O)c2ccccc21	NR3A LBD binder 13
CCCc1c(C(=O)N/N=C/c2ccc(-c3ccccc3)cc2)nnn1-c1nonc1N	none (no result: Mdm2-MdmX inh, SKKanGAS inh, NR3A LBD binder, CSC inhib, Beta apoptosis)
O=C(Cn1nnc2ccccc2c1=O)NCCc1ccccc1	NR3A LBD binder 18
Nc1nnn(CC(=O)N/N=C/c2ccccc2Cl)n1	none
c1ccc(CSc2ccc(-c3cccs3)nn2)cc1	NR3A LBD binder 19
O=c1cc(CSc2nc3ccccc3c(=O)[nH]2)c2ccc(O)cc2o1	NR3A LBD binder 29 (no result: Mdm2-MdmX inh, CSC inhib, Beta apoptosis)
CCOc1ccc(NC(=O)NC(=O)N(C(C)C)S(C)(=O)=O)cc1	NR3A LBD binder 18
CC(=O)NCCC(=O)Nc1nc(-c2c[nH]c3ccccc23)cs1	none (no result: CSC inhib, Beta apoptosis)
CC(C)C[C@H](NC(=O)N1CC(=O)Nc2ccccc21)C(=O)N[C@H](C(=O)O)c1ccccc1	SKKanGAS inh 63 (no result: Mdm2-MdmX inh)
CCOC(=O)c1cnn(-c2nc3c(C)cccc3s2)c1C(F)(F)F	SKKanGAS inh 88
O=C(O)c1ccc(/C=C2\SC(=S)N(Nc3ccccc3)C2=O)cc1	Beta apoptosis 91
O=C1NC(=O)C(=CC=Cc2ccccc2)S1	none (no result: Mdm2-MdmX inh, SKKanGAS inh, NR3A LBD binder, CSC inhib, Beta apoptosis)
COc1cccc(N2CCN(c3ccc(S(=O)(=O)N4CCN(C)CC4)cc3[N+](=O)[O-])CC2)c1	none (no result: SKKanGAS inh)
Cc1ccc(C)c(N2CCN(C(=O)CCc3nc(-c4cccc(Cl)c4)no3)CC2)c1	NR3A LBD binder 17 (no result: SKKanGAS inh, CSC inhib, Beta apoptosis)
COc1cccc(C(=O)COc2ccc(NC(=O)c3ccccc3)cc2)c1	NR3A LBD binder 11 (no result: CSC inhib, Beta apoptosis)
COc1cc(C(=O)NC(=S)NNC(=O)c2ccc3c(c2)OCO3)cc(OC)c1OC	SKKanGAS inh 69.7
Cc1ccccc1-n1ncc2c1CC(C)(C)CC2NC(=O)c1cn[nH]c1C (stereo not drawn)	none (no result: CSC inhib, Beta apoptosis)
CCOc1ccc(NC(=O)COC(=O)Cc2ccsc2)cc1	NR3A LBD binder 34 (no result: SKKanGAS inh)
CC(=O)O[C@@H](C[C@@H](C)C1=C2C[C@H](O)C3[C@@]4(C)CCC(=O)C(C)(C)C4CC[C@]3(C)[C@@]2(C)CC1)[C@H]1OC1(C)C (stereo partly drawn)	none (no result: Mdm2-MdmX inh, SKKanGAS inh, CSC inhib, Beta apoptosis)
COCCCN=C1NN=C(c2cc(C)n(-c3ccccc3F)c2C)CS1	none
CCCCNC(=O)CCC(=O)N1CCN(C(c2ccccc2)c2ccccc2)CC1	none
COc1ccc(C2CC(=O)c3c(C)nc(N4CCN(Cc5ccccc5)CC4)nc3C2)cc1OC (stereo not drawn)	none
CC(C)[C@H](NC(=O)N1CC(=O)Nc2ccccc21)C(=O)N[C@@H](Cc1ccccc1)C(=O)O	SKKanGAS inh 94 (no result: Beta apoptosis)
O=C(N/N=C/c1ccc(Cl)cc1Cl)c1n[nH]c2c1CCCC2	none
O=c1nc(Nc2ccc(Br)cc2)sc2ccc([N+](=O)[O-])cc12	NR3A LBD binder 13
OC(CNCCc1ccc(C(F)(F)F)cc1)COc1ccc2ccccc2c1 (stereo not drawn)	CSC inhib 77
CCOc1cccc2sc(Nc3nc4ccc(NC(C)=O)cc4s3)nc12	SKKanGAS inh 71, NR3A LBD binder 26
Cc1[nH]n(-c2ccccc2)c(=O)c1C1(C(F)(F)F)C(=O)N(c2ccccc2)C2=C1C(=O)CC(C)(C)C2 (stereo not drawn)	NR3A LBD binder 13
COC(=O)c1nn(-c2ccc(OC)cc2)c(=O)cc1O	none
CCOC(=O)C1=C(C)N=c2s/c(=C/c3cccc([N+](=O)[O-])c3O)c(=O)n2C1c1ccccc1 (stereo not drawn)	none
COc1cccc2cc(C(=O)C3=C(O)C(=O)N(CCN4CCOCC4)C3c3ccc(C)o3)oc12 (stereo not drawn)	none
COc1cc(/C=N/Nc2ccc(C(F)(F)F)cn2)cc(OC)c1O	none (no result: CSC inhib, Beta apoptosis)
O=C(Nc1ccccc1)N1CCC(C(=O)N2CCN(c3ccccc3F)CC2)CC1	none
S=c1nc(NCc2cccc(Cl)c2)c2ccccc2[nH]1	NR3A LBD binder 15 (no result: CSC inhib, Beta apoptosis)
N#CCC(=N)N1CCN(c2ccccc2)CC1	none

Screening results as filed in PubChem.
